This is a sample that favours compounds with a hit; in the whole collection about 22% have one here.
CYP2C19 act: activators of human cytochrome P450 2C19; P33261; 96,000 tested, under 10 active; recombinant CYP2C19, luciferin-H EGE luminescence; active compounds read high; 0 = fully inhibited enzyme, 1 = untreated enzyme; activation factor at 5 µM; AID 1025;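 active = activation factor of at least 2 at 5 µM in the primary screen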;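 also: 0 = wells with 2.5 mM tranylcypromine and 1 = vehicle-only wells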
Target sequence (P33261 whole entry, looked up): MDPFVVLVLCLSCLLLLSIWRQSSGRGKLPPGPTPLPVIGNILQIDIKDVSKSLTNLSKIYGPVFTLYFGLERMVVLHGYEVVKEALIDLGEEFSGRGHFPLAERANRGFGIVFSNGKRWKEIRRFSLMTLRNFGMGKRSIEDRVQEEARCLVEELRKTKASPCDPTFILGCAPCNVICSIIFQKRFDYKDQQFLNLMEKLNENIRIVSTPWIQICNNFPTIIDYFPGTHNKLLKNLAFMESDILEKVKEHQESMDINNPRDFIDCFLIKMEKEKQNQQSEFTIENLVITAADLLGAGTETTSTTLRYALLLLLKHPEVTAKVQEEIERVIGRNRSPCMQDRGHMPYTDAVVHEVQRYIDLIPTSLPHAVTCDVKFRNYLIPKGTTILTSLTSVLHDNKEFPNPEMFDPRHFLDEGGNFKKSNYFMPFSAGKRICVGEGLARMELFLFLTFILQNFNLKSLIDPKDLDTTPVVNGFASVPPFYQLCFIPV
Measles CPE: protection of cells from measles virus; Measles virus-infected cells, CPE protection, absorbance; protection (pct of control), % at 4 µM; 1.5% of 140,000 active; in the data active = protection mostly above about 24%, no sharp cut-off; inactive = mostly below about 26%
CYP2C9 activ: increases human cytochrome P450 2C9 activity | AID 1024 | recombinant CYP2C9, luciferin-H conversion, luminescence; active compounds read high; factor 1 = untreated enzyme, 0 = blocked | activation factor at 5 µM | 1.4% of 96,000 active | P11712;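 active = activation factor of 2 or more for CYP2C9 at a 5 µM dose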;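 also: 0 = sulfaphenazole-blocked wells and 1 = vehicle-only wells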
CYP2C9 inhib: human CYP2C9 inhibition. AID 777. P11712. 20% of 96,000 active. CYP2C9 Supersomes, luciferin-H conversion, luminescence. inhibition, % at 5 µM;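 active = blocking of liver enzyme CYP2C9 beyond about 50% at 5 µM, limit read from the data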
CYP2C19 inhib: human CYP2C19 inhibition; P33261; CYP2C19 Supersomes, luciferin-H EGE luminescence, 30 min; inhibition, % at 5 µM; 21% of 96,000 active;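 active = CYP2C19 inhibition above a set limit at 5 µM in the primary screen, cut at about 50% in these data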;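 also: plate controls were negative control wells for no effect and 2.5 mM tranylcypromine positive control for full effect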
* marks the source's active call; other numbers are inactive results; . = not tested or not shown.

SMILES	CYP2C19 act	Measles CPE	CYP2C9 activ	CYP2C9 inhib	CYP2C19 inhib
COc1ccc(Cc2nnc(NC(=O)c3c(-c4ccccc4)noc3C)s2)cc1	0.2	8.3	0.1	93.1*	84.0*
CCOc1ccc2noc3c2c1C(=O)c1ccccc1-3	1.1	23.9	1	3.0	-8.1
CCOC(=O)C1CCCCN1Cc1cccc(F)c1 (stereo not drawn)	0.1	29.1	0.7	29.2	88.6*
COC(=O)c1cc(C)sc1NC(=O)c1cccnc1	1.2	16.8	1.2	-19.5	-15.4
c1cnc(NC2CCCCCC2)nc1	1.1	10.5	1.1	-8.8	-14.6
CCCCOCCCn1cnc2c([nH]c3cc(OC)ccc32)c1=O	0.6	7.1	0.9	12.8	42.7
CCOc1ccc(CCNC(=O)C2CCCN(c3nn4c(=O)cc(C)nc4s3)C2)cc1 (stereo not drawn)	0.8	5.7	0.4	63.0*	21.7
CC(Nc1cc(N2CCCC2)ccc1[N+](=O)[O-])c1ccccc1 (stereo not drawn)	1	5.6	0.9	7.2	-3.8
O=S(=O)(c1ccc2nc(COc3ccc(Cl)cc3Cl)[nH]c2c1)N1CCOCC1	0.5	52.6*	0.4	57.8*	50.7*
COc1ccc(N=Cc2c(O)[nH]c3ccccc23)cc1	0.9	45.7*	0.9	10.5	8.4
O=C(N/N=C/C=C/c1ccccc1)c1ccccc1Br	0.8	27.1	0.6	41.4	21.8
Cc1cccc(Cn2c(=O)c3c(nc4n3CCCN4Cc3ccccc3)n(C)c2=O)c1	0.9	6.6	0.5	48.5	12.0
CC(=O)c1c(C)[nH]c(C(=O)N2c3ccccc3CC2C)c1C (stereo not drawn)	0.2	5.7	0.2	78.0*	77.3*
O=C(NC(=S)N1CCc2ccccc21)c1ccccc1Br	.	12.7	.	.	.
COC(=O)c1ccc2c(c1O)C(=O)c1ccccc1C2=O	0.4	18.5	0.6	40.6	59.5*
COC(=O)[C@@H](NC(=O)O[C@@H]1C(=O)c2ccc(OC)cc2O[C@H]1c1cccc(C(F)(F)F)c1)C(C)C	.	6.8	.	.	.
Cn1cc(-c2nnc(-c3ccccc3)o2)c2ccccc21	1.1	22.0	2.4*	-142.9	-6.3
CCN1CCN(S(=O)(=O)c2cc(OC)c(Cl)cc2OC)CC1	0.6	4.9	1.1	-9.8	39.2
O=C(N/N=C/c1cccc(Oc2ccccc2)c1)c1cccc(Br)c1	0.6	11.2	0.5	53.3*	41.8
O=C(O)c1ccccc1NS(=O)(=O)c1cccc(C(F)(F)F)c1	0.4	16.2	0.5	51.3*	60.5*
CCCCC(=O)Nc1cccc(C(=O)N/N=C/c2ccc(OC)cc2OC)c1	.	4.4	.	.	.
O=C1c2ccccc2-c2onc3c(Oc4ccccc4)cc(O)c1c23	0.9	1.1	0.3	67.8*	6.2
CC1CN(S(=O)(=O)c2cccc(C(=O)NCCCn3ccnc3)c2)CC(C)O1 (stereo not drawn)	0.9	7.0	0.4	62.7*	8.6
COc1cccc(-n2ccnc2SCC(=O)Nc2cc(OC)ccc2OC)c1	0.1	7.8	1.2	-19.5	88.7*
CCC(C)(C)C1CCC(=NNC(=O)c2ccoc2C)CC1 (stereo not drawn)	0.9	5.2	0.9	7.5	7.3
SMILES	CYP2C19 act	Measles CPE	CYP2C9 activ	CYP2C9 inhib	CYP2C19 inhib
COC(=O)c1cc(Cl)c(NC(=O)/C=C/c2ccc(OC)c(OC)c2)cc1OC	0.9	7.1	0.9	14.7	11.2
CC1CCCN(CC(=O)Nc2ccc(S(=O)(=O)N3CCCCCC3)cc2)C1 (stereo not drawn)	0.7	6.7	0.4	62.1*	26.5
CCCn1c(N)c(C(=O)CN2CCN(S(=O)(=O)c3cccs3)CC2)c(=O)[nH]c1=O	0.9	0.5	0.9	12.1	10.4
CN(C)c1ccnc(Oc2ccc(Cl)cc2)c1C#N	0.8	6.4	0.6	37.4	22.4
CNC(=O)CN(c1cc(C)ccc1C)S(C)(=O)=O	0.8	4.1	0.9	10.0	20.9
NC(=O)C1CCCN(S(=O)(=O)c2ccc(Br)cc2)C1 (stereo not drawn)	0.4	10.6	1.5	-45.5	58.6*
O=C(CSc1nc2ccccc2c(=O)n1-c1ccc(F)cc1F)Nc1ccc2c(c1)CCC2	.	13.5	.	.	.
O=S(=O)(c1ccc(F)c2ccccc12)N1CCCCC1	0.8	4.9	4.7*	-366.6	21.4
CCCc1cc(=O)n2[nH]c(NCc3c(F)cccc3Cl)nc2n1	0.9	18.1	0.5	46.8	13.4
CCN1CCN(C(c2cccs2)C(C)NS(=O)(=O)c2ccc(Br)cc2)CC1 (stereo not drawn)	0	3.0	0.9	9.1	95.4*
CCCCCCNS(=O)(=O)c1ccc(Cl)s1	0	4.0	0.1	85.9*	98.2*
CC12C=CC3(CN(Cc4ccccc4)C(=O)C3C1C(=O)NCc1ccco1)O2 (stereo not drawn)	1	11.4	1	2.1	-2.0
O=c1cc(-c2ccccc2)nc2nc(-c3ccco3)[nH]n12	1.1	16.6	0.5	51.9*	-12.1
Cc1nn(CC(=O)N2CCN(Cc3ccccc3)CC2)c(=O)c2ccccc12	0.3	-0.2	1.1	-12.6	74.9*
Cc1cccc(C(CC(=O)N2CCCC2)c2ccccc2)c1O (stereo not drawn)	0.2	4.3	0.3	73.4*	84.0*
Cc1cc(C(=O)NCc2ccccc2Br)no1	0.3	9.6	1.1	-12.1	69.5*
c1ccc(Cn2cnc3ccccc32)cc1	.	8.1	.	.	.
COc1ccc(CCNC(=O)c2ccc(Cl)cc2Cl)cc1	0.1	15.3	0.9	6.1	88.6*
CCCCC(CC)CNC(=O)CN(C)S(=O)(=O)c1cccc2nsnc12 (stereo not drawn)	0.8	38.3*	0.7	25.8	23.2
COC(=O)c1ccc(S(=O)(=O)NCc2cccc(OC)c2)n1C	0.4	12.8	0.7	28.1	60.4*
Cc1ccccc1NC(=O)c1sc(Cl)nc1-c1ccccc1	0.4	16.0	0.6	43.5	61.4*
CC(C)COP(=O)(c1ccc(N(C)C)cc1)C(O)c1ccccc1F (stereo not drawn)	0.5	9.9	0.9	9.9	49.6
NS(=O)(=O)c1cccc2cccnc12	0.9	5.7	1.5	-45.1	9.5
Cc1cc(S(=O)(=O)NCc2cccs2)ccc1-n1cnnn1	.	8.4	.	.	.
CCN(CCO)C(=O)C12CCC(C)(C(=O)C1)C2(C)C (stereo not drawn)	1.1	11.0	1.2	-21.9	-9.7
SMILES	CYP2C19 act	Measles CPE	CYP2C9 activ	CYP2C9 inhib	CYP2C19 inhib
COC(=O)C1CCC(C)(C(=O)Nc2ccccc2)C1(C)C (stereo not drawn)	0.3	10.4	0.4	63.8*	68.1*
Cc1ccc(OC(=O)c2sc(Cl)nc2C)cc1C	.	14.4	.	.	.
CCOC(=O)C(CC)Sc1nnc(COc2ccc(C)cc2)n1-c1ccccc1 (stereo not drawn)	.	27.7*	.	.	.
Cc1nc(SC2C=CS(=O)(=O)C2)n[nH]1 (stereo not drawn)	1	-1.1	1	1.2	0.6
CC1CCC(NC(=O)C2CCN(C(=O)NC3CCCCC3)CC2)CC1 (stereo not drawn)	1.2	7.6	1.2	-17.6	-17.1
COc1ccc(/C=N/OCC(=O)N(Cc2ccc(OC)cc2)c2ccccc2C(=O)O)cc1	.	10.2	.	.	.
O=C(NCc1ccccn1)c1coc(=O)c(Br)c1	0.9	32.3	0.8	20.0	14.1
